Screens: PubChem BioAssay, National Center for Advancing Translational Sciences (NCATS)
A selection: hits, their analogues and other compounds. The true share with any hit is near 7.7%.
RE007 growth inh: less growth of the S. pombe RE007 Vpr strain | S. pombe RE007 Vpr strain, BacTiter-Glo ATP luminescence, 24 h | AID 651644 | 360,000 tested, 0.21% active | Potency, µM (highest dose often 92.2 µM), inactives show top-dose activity change, negative = less growth, actives largely listed as inhibitors; active = well fitted falling curve with a large enough effect; inconclusive = small, poorly fitted or top-dose-only effect; inactive = no such curve, though single readings can be large or run the other way; also: potency is read from the fitted curve at half-maximal effect; nearly all actives have a fitted effect of over 50% in size
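Fission yeast RE007 carrying one integrated HIV-1 vpr copy, seeded at OD 0.01 in PMG+AL medium with 23 nL pinned compound. Grown 24 h at 30 degrees; viability read by BacTiter-Glo luminescence after 5 min.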
Sm TGR block: blocks Schistosoma mansoni thioredoxin glutathione reductase | Potency, µM (series often up to 114 µM), without a hit: at the top dose activity change, negative = inhibition, actives largely listed as inhibitors | Q962Y6 | purified TGR, DTNB reduction, TNB absorbance 405 nm | AID 485364 | 360,000 tested, 3% active; also: potency is read from the fitted curve at half-maximal effect; nearly all actives have a fitted effect of over 60% in size
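Kinetic colorimetric format: TGR-catalysed, NADPH-driven DTNB reduction monitored via TNB absorbance. Enzyme dispensed at 20 nM; compound exposure 15 min at room temperature before reaction start.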
HCMV antiviral: inhibitors of human cytomegalovirus. HFF cells, HCMV-luciferase reporter, 72 h; active compounds read low. activity change, negative = inhibition, % at 57.5 µM. 410,000 tested, 4.5% active. AID 1259415; in the data active = activity change below about -60%; inconclusive = no clear call, values can overlap the other calls; inactive = above about -39%
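After 16 h attachment at 37C, HFF cells received test compound and HCMV-luciferase (1 PFU/cell); reporter luminescence read 72 h later, data normalized against buffer-only and known inhibitor Salinomycin.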
FMDV inh: antivirals against foot and mouth disease virus | FMDV antiviral cell-based qHTS | AID 1159524 | 410,000 tested, 1.2% active | Potency, µM (doses to about 57.9 µM), inactives show top-dose activity change, negative = inhibition, most hits filed as inhibitors; calls by dose curve; tested in HEK293T cells; also: read-out not given here; potency is read from the fitted curve at half-maximal effect; nearly all actives have a fitted effect of over 45% in size
Giardia FBPA inh: blocks Giardia fructose-bisphosphate aldolase activity; AID 2451; 290,000 tested, 0.71% active; purified Giardia FBPA; A8B2U2; Potency, µM (highest dose often 59.6 µM), inactives show at the highest dose activity, negative = inhibition, usual class: inhibitors; also: potency is read from the fitted curve at half-maximal effect; nearly all actives have a fitted effect of over 55% in size
Target sequence (A8B2U2 whole entry, looked up): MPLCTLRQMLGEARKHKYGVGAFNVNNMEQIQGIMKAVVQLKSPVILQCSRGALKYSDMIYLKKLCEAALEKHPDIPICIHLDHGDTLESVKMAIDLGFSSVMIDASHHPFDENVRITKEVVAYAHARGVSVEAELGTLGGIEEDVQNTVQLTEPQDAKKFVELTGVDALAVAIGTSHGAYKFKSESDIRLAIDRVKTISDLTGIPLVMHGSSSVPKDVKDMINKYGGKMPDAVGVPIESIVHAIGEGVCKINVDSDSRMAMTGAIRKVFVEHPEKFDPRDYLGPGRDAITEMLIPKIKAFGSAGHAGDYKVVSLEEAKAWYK
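Giardia FBPA (40 nM reagent) was preincubated 10 min at RT with compound (up to 57.5 uM final), then substrate plus GAPDH/TPI/NAD/arsenate coupling system with diaphorase/resazurin was added; resorufin fluorescence (525/598 nm) was read after 20 min.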
Tb PYK inh: T. brucei pyruvate kinase inhibition. Potency, µM (highest dose often 76.8 µM), inactives show at the top dose activity, negative = inhibition, most hits filed as inhibitors. Q57TT1. TbPYK enzyme, Kinase-Glo Plus ATP luminescence, 45 min. 410,000 tested, 0.12% active; also: potency is read from the fitted curve at half-maximal effect; nearly all actives have a fitted effect of over 50% in size
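Enzyme and substrate buffer are dispensed first and compound is pin-transferred. ADP at 130 uM final then starts the reaction, which runs 45 min at room temperature. Detection reagent is added for 10 min before luminescence is imaged.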
An asterisk follows results filed as active; u = inconclusive; x = not tested or not shown; ! = a repeat was not active; [ ] = another dose, or the depositor's remark. Unless noted, calls follow the shape of the dose curve; as a rule, active = well fitted curve in the direction sought with a large enough effect; inconclusive = small, poorly fitted or top-dose-only effect, or another doubt; inactive = no such curve, though single readings can be large; an effect the other way counts as inactive or inconclusive. % is scaled to controls: 0 for no effect and ±100 for the full control effect.

SMILES	RE007 growth inh	Sm TGR block	HCMV antiviral	FMDV inh	Giardia FBPA inh	Tb PYK inh
Cc1ccc(N/N=C(\C#N)C(=O)c2ccsc2)cc1	-12%	0%	9	14%	-18%	-7%
N#C/C(=N\Nc1ccc(Cl)cc1)C(N)=S	-6%	-16%	-92*	-20%	-25%	-10%
O=c1oc(-c2ccccc2)cc2ccccc12	x	x	83	x	x	x
CCCN(CC(=O)Nc1ccccc1C)C(=O)C1CC(=O)N(c2ccccc2OCC)C1 (stereo not given)	-7%	x	-29	1%	x	1%
CO[C@H]1C=CO[C@@]2(C)Oc3c(C)c(O)c4c(O)c(c(C=NN5CCN(C)CC5)c(O)c4c3C2=O)NC(=O)C(C)=CC=C[C@H](C)[C@H](O)[C@@H](C)[C@@H](O)[C@@H](C)[C@H](OC(C)=O)[C@H]1C	x	x	x	-11%[16.9 µM]	x	x
Cc1cc(=O)oc2c(CN3CCN(C)CC3)c(O)c(Cl)cc12	1%	50µM*	-102*	21%	-19%	1%
O=C(Cc1cccnc1)N1CC(=O)N2[C@@H](CO)[C@H](c3ccc(Br)cc3)[C@@H]2C1	x	x	-8	x	x	x
Cn1nnnc1Sc1ncnc2scc(-c3ccc(Cl)cc3)c12	x	-24%	-98*	20µM*	x	-2%
CCc1nnc(NC(=O)CSc2sc3c(O)cc(=O)[nH]c3c2C#N)s1	-7%	35µM*	-1	11%	u	0%
c1ncc(CC2CCNCC2)[nH]1	x	x	x	-9%	1%	x
Cc1ccccc1NC(=O)C1CCC(CNS(=O)(=O)c2ccc3c(c2)C(C)(C)C(=O)N3C)CC1 (stereo not given)	x	24%	-1	u	x	-1%
Cc1cccc(Nc2cc3[nH]c(-c4ccccc4)cc3cn2)c1	x	x	-22	x	x	x
O=C(NCc1ccccc1CN1CCCC1)c1ccc(S(=O)(=O)Nc2ccccc2F)cc1	-12%	x	-75*	-7%	x	2%
Cc1ccc(C2C(C(=O)c3cc4ccccc4o3)=C(O)C(=O)N2CCN2CCOCC2)o1 (stereo not given)	-21%	22µM*	-28	28%	0%	-7%
COc1ccc(C(=O)Cn2c(C(C)=O)nc3ccccc32)cc1	13%	x	-64*	5%	x	-4%
O=C(CCS(=O)(=O)c1cccc2nonc12)N1CCCc2ccccc21	16%	35µM*	37	7%	4%	2%
O=C(COc1ccc(/C=C\[N+](=O)[O-])cc1)N1CCOCC1	-7%	22µM*	24	u	-23%	-14%
Cc1ccccc1-c1nc(-c2ccc(NC(=O)c3ccc4c(c3)OCO4)cc2)no1	13%[3.69 µM]	-2%	-79*	11%	-2%	x
CCCn1c2c(c(=N)c3c1CCC3)CCC2	-15%	-3%	-74*	u	5%	-8%
O=C(/C=C/c1ccco1)N(Cc1cccc(F)c1)C1CCS(=O)(=O)C1 (stereo not given)	2%	10µM*	-20	-8%	x	-7%
OCCN1CCN(c2ncnc3c2ncn3[C@H]2CN(Cc3cccc(C(F)(F)F)c3)C[C@@H](CO)O2)CC1	-11%	x	-62*	-1%	x	2%
COc1cc(/C=C2\N=C(C)OC2=O)cc(Cl)c1OC(C)=O	-2%	10µM*	-1	-29%	-1%	-1%
CN(Cc1ccco1)S(=O)(=O)c1nnc(NC(=O)c2cccc(Cl)c2)s1	-1%	7.9µM*!	56	42%	x	u
O=C1c2[nH]nc(-c3ccccc3O)c2C(c2cccc(Br)c2)N1Cc1ccncc1 (stereo not given)	x	9%	-82*	10%	x	1%
CCNc1nc(C)cc(COC)c1C#N	-11%	25µM*	82	-4%	5%	-13%
